Measured values from PubChem BioAssay (NCATS).
Records with an inconclusive call do not appear. The source made the active and inactive calls. Calls come from the whole dose curve; as a rule, active = well fitted curve in the direction sought with a large enough effect; inconclusive = small, poorly fitted or top-dose-only effect, or another doubt; inactive = no such curve, though single readings can be large; an effect the other way counts as inactive or inconclusive.

Assays:
HEK293 = assay: Cytotoxic Profiling of Annotated Libraries Using Quantitative High-Throughput Screening (AID 1296008); details: Five cell lines viability, CellTiter-Glo ATP luminescence, 48-72 h; max response: active compounds read low; note: nearly all actives have a fitted effect of over 60% in size
Method in brief: (§1)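 Cells exposed to compounds for 48 or 72 hr at 37 degrees Celsius. Viability read as ATP-coupled luminescence with CellTiter-Glo after 10 min at room temperature.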

KB-3-1 = assay: as above; details: Five cell lines viability, CellTiter-Glo ATP luminescence, 48-72 h; max response: active compounds read low
Method in brief: as §1

MKL-2 = assay: qHTS assay to identify novel small-molecules to repurpose for Merkel cell carcinoma treatment (AID 1296009); details: MCC and control cell lines, CellTiter-Glo viability, 72 h; series mostly up to 46 µM; note: nearly all actives have a fitted effect of over 60% in size
Method in brief: (§2)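 Cells were treated for 72 hr at 37 degree celsius with compounds in 8- or 11-point dose response. Viability was read by CellTiter-Glo luminescence, normalized to no-cell (cytotoxicity) and DMSO controls.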

WaGa = assay: as above; details: MCC and control cell lines, CellTiter-Glo viability, 72 h; series mostly up to 46 µM
Method in brief: as §2

C33A = assay: Primary qHTS to identify gynecologic anti-cancer compounds using libraries of approved drugs and bioactive compounds (AID 1345084); details: Gynecologic cancer cell panel viability, ATPlite luminescence, 48 h; series mostly up to 57.5 µM; note: nearly all actives have a fitted effect of over 55% in size
Method in brief: (§3)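 Cell viability after 48 h drug treatment, ATPlite luminescence readout; five doses.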

CAOV3 = assay: as above; details: Gynecologic cancer cell panel viability, ATPlite luminescence, 48 h; series mostly up to 57.5 µM
Method in brief: as §3

CASKI = assay: as above; details: Gynecologic cancer cell panel viability, ATPlite luminescence, 48 h; series mostly up to 57.5 µM
Method in brief: as §3

Es-2 = assay: as above; details: Gynecologic cancer cell panel viability, ATPlite luminescence, 48 h; series mostly up to 57.5 µM
Method in brief: as §3

HACAT [1] = assay: qHTS assay to identify novel small-molecules to repurpose for Merkel cell carcinoma treatment (AID 1296009); details: MCC and control cell lines, CellTiter-Glo viability, 72 h; at 44.8 µM (top of the series) unless noted; note: nearly all actives have a fitted effect of over 60% in size
Method in brief: as §2

MCC-13 = assay: as above; details: MCC and control cell lines, CellTiter-Glo viability, 72 h; series mostly up to 46 µM
Method in brief: as §2

MCC-26 = assay: as above; details: MCC and control cell lines, CellTiter-Glo viability, 72 h; series mostly up to 46 µM
Method in brief: as §2

NIH3T3 [2] = assay: as above; details: MCC and control cell lines, CellTiter-Glo viability, 72 h; at 44.8 µM (top of the series) unless noted
Method in brief: as §2

UISO = assay: as above; details: MCC and control cell lines, CellTiter-Glo viability, 72 h; series mostly up to 46 µM
Method in brief: as §2

HeLa = assay: Primary qHTS to identify gynecologic anti-cancer compounds using libraries of approved drugs and bioactive compounds (AID 1345084); details: Gynecologic cancer cell panel viability, ATPlite luminescence, 48 h; series mostly up to 57.5 µM; note: nearly all actives have a fitted effect of over 55% in size
Method in brief: as §3

Hek293T = assay: as above; details: Gynecologic cancer cell panel viability, ATPlite luminescence, 48 h, control line for the selectivity index; series mostly up to 57.5 µM
Method in brief: as §3

MKL-1 = assay: qHTS assay to identify novel small-molecules to repurpose for Merkel cell carcinoma treatment (AID 1296009); details: MCC and control cell lines, CellTiter-Glo viability, 72 h; series mostly up to 46 µM; note: nearly all actives have a fitted effect of over 60% in size
Method in brief: as §2

HaCat [3] = assay: Cytotoxic Profiling of Annotated Libraries Using Quantitative High-Throughput Screening (AID 1296008); details: Five cell lines viability, CellTiter-Glo ATP luminescence, 48-72 h; max response: active compounds read low; note: nearly all actives have a fitted effect of over 60% in size
Method in brief: as §1

NIH3T3 [4] = assay: as above; details: Five cell lines viability, CellTiter-Glo ATP luminescence, 48-72 h; max response: active compounds read low
Method in brief: as §1
% is set by controls: 0 for no effect and ±100 for the full control effect; potency is the fitted concentration of half-maximal effect.

CC(C)(C)c1ccc(C(=O)CCCN2CCC(OC(c3ccccc3)c3ccccc3)CC2)cc1
active: Potency (HEK293) 8.41 µM | Potency (MKL-2) 7.5 µM | Potency (WaGa) 15 µM | Potency (CAOV3) 28.2 µM
inactive: max response (KB-3-1) -0.417% | Potency (C33A) | Potency (CASKI) | Potency (Es-2)

CC1=NS(=O)(=O)c2cc(Cl)ccc2N1
inactive: outcome (HACAT [1]) | Potency (MCC-13) | Potency (MCC-26) | Potency (MKL-2) | outcome (NIH3T3 [2]) | Potency (UISO) | Potency (WaGa) | Potency (C33A) | Potency (CAOV3) | Potency (CASKI) | Potency (Es-2) | Potency (HeLa) | Potency (Hek293T)

CN(C)CC[C@@H](c1ccc(Br)cc1)c1ccccn1
inactive: outcome (HACAT [1]) | Potency (MCC-13) | Potency (MCC-26) | Potency (MKL-1) | Potency (MKL-2) | Potency (UISO) | Potency (WaGa) | Potency (C33A) | Potency (CAOV3) | Potency (CASKI) | Potency (Es-2) | Potency (HeLa) | Potency (Hek293T)

COCCOC(=O)C1=C(C)NC(C)=C(C(=O)OC(C)C)C1c1cccc([N+](=O)[O-])c1 (stereo not given)
active: Potency (WaGa) 26.6 µM
inactive: outcome (HaCat [3]) | max response (NIH3T3 [4]) -6.33% | outcome (HACAT [1]) | Potency (MCC-13) | Potency (MCC-26) | Potency (C33A) | Potency (CAOV3) | Potency (CASKI) | Potency (Es-2) | Potency (HeLa) | Potency (Hek293T)

COC(=O)C1=C(C)NC(C)=C(C(=O)OC(C)(C)CN(C)CCC(c2ccccc2)c2ccccc2)C1c1cccc([N+](=O)[O-])c1 (stereo not given)
inactive: Potency (MCC-26) | Potency (C33A) | Potency (CAOV3) | Potency (CASKI) | Potency (Es-2) | Potency (Hek293T)
active: Potency (HEK293) 10.6 µM

C#CCN(C)CCCOc1ccc(Cl)cc1Cl
inactive: Potency (MCC-13) | Potency (MCC-26) | Potency (MKL-1) | Potency (MKL-2) | Potency (UISO) | Potency (WaGa) | Potency (C33A) | Potency (CAOV3) | Potency (CASKI) | Potency (Es-2) | Potency (HeLa) | Potency (Hek293T)
